From PubChem BioAssay (NCATS) come the findings set out here.

SMILES strings stand for the structures. Results filed as inconclusive are left out. A number with no mark means an inactive call. The source made the active and inactive calls. The call rests on the fitted dose curve; in most records, active means well fitted curve in the direction sought with a large enough effect; inconclusive means small, poorly fitted or top-dose-only effect, or another doubt; inactive means no such curve, though single readings can be large; an effect the other way counts as inactive or inconclusive.

The target in assay [1] is Aldehyde dehydrogenase, mitochondrial (Homo sapiens) (UniProt P05091). Description: qHTS for Inhibitors of the Aldehyde Dehydrogenase Family (ALDH2) Primary screen (AID 2061308).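 Further: plate controls were vehicle for no effect and reference inhibitor for full effect; nearly all actives have a fitted effect of over 55% in size.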 The note with it: ALDH2 enzyme inhibition qHTS, 1536-well; series mostly up to 56 µM.
In assay [2] the target is Retinaldehyde dehydrogenase 3 (Homo sapiens) (UniProt P47895). Description: qHTS for Inhibitors of the Aldehyde Dehydrogenase Family (ALDH1A3) Primary screen (AID 2061315).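 Further: plate controls were DMSO vehicle for no effect and reference inhibitor for full effect.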 As to conditions: ALDH inhibition qHTS; series mostly up to 56 µM.
Assay [3] in a line: BET inhibitor-based combinations targeting novel dependencies in MECOM-rearranged (r) AML: SET-2 cell line (AID 2202231). Further: nearly all actives have a fitted effect of over 35% in size. Further: potency means the concentration at half of the fitted maximal effect.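 On viability: plate controls were DMSO treated cells for no effect and wells without cells for full effect.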 The note with it: SET-2 AML cells viability, CellTiter-Glo luminescence, 48 h; viability: active compounds read low, concentration not given here. The method, boiled down:
(§1)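 Cells were plated at 500 per well and exposed to an 11-point dose series of each drug for 48 hr. Viability was measured by CellTiter-Glo luminescence, normalized to DMSO and empty-well controls, and summarized as AUC and per-cell-line Z-AUC.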
(ATP-based viability assays read luminescence as a measure of living cells.)

Assay [4] can be described thus: BET inhibitor-based combinations targeting novel dependencies in MECOM-rearranged (r) AML: OCI-AML3 cell line (AID 2202232). Further: nearly all actives have a fitted effect of over 35% in size. Further: potency means the concentration at half of the fitted maximal effect. As to conditions: CellTiter-Glo luminescence, 48 h; Potency: OCI-AML3 viability; series mostly up to 46 µM. The method, boiled down: as §1
A short description of assay [5]: BET inhibitor-based combinations targeting novel dependencies in MECOM-rearranged (r) AML: MV-4-11 cell line (AID 2202233). Further: nearly all actives have a fitted effect of over 45% in size. Further: potency means the concentration at half of the fitted maximal effect. The note with it: MV-4-11 AML viability, CellTiter-Glo luminescence, 48 h; series mostly up to 46 µM. The method, boiled down: (§2)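 Activity is given as area under the curve and as Z-AUC, mean-centred within each cell line. It comes from 11-point dose curves normalized to DMSO and empty wells. CellTiter-Glo luminescence was read after 48 hr drug exposure of 500 cells/well.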

The nature of assay [6]: BET inhibitor-based combinations targeting novel dependencies in MECOM-rearranged (r) AML: HNT-34 cell line (AID 2202234). Further: nearly all actives have a fitted effect of over 35% in size. Further: potency means the concentration at half of the fitted maximal effect. As to conditions: HNT-34 AML viability, CellTiter-Glo luminescence, 48 h; series mostly up to 46 µM. The method, boiled down:
as §2

Assay [7] is described as follows: BET inhibitor-based combinations targeting novel dependencies in MECOM-rearranged (r) AML: UCSD-AML1 cell line (AID 2202235). Further: nearly all actives have a fitted effect of over 40% in size. Further: potency means the concentration at half of the fitted maximal effect. The note with it: UCSD-AML1 AML cells viability, CellTiter-Glo, 48 h; series mostly up to 46 µM. An outline of the steps:
as §2

Assay [8] can be described thus: BET inhibitor-based combinations targeting novel dependencies in MECOM-rearranged (r) AML: AML-191 cell line (AID 2202236; further: nearly all actives have a fitted effect of over 35% in size; further: potency means the concentration at half of the fitted maximal effect). The note with it: AML-191 viability, CellTiter-Glo luminescence, 48 h; series mostly up to 46 µM. The method, boiled down:
as §1

The nature of assay [9]: BET inhibitor-based combinations targeting novel dependencies in MECOM-rearranged (r) AML: AML-194 cell line (AID 2202237; further: potency means the concentration at half of the fitted maximal effect; nearly all actives have a fitted effect of over 40% in size). The note with it: AML-194 (MECOM-r AML) viability, CellTiter-Glo, 48 h; series mostly up to 46 µM. The method, boiled down: as §1
In assay [10] the target is Aldehyde dehydrogenase 1A1 (Homo sapiens) (UniProt P00352). The assay can be described thus: qHTS for Inhibitors of the Aldehyde Dehydrogenase Family (ALDH1A1) Confirmatory screens (AID 2061316). Further: potency means the concentration at half of the fitted maximal effect; nearly all actives have a fitted effect of over 65% in size. The note with it: ALDH inhibition qHTS; series mostly up to 47.3 µM. (In general: In qHTS, concentration-response curves come from the screen itself.)

For `NC(=O)C1CCN(c2nc(-c3ccc(N)cc3)cs2)CC1`, the Potency entry in assay [1] and in assay [2] was “inactive” each time.

Turning to `COc1cccc(Nc2ncnn3ccc(CN4CC[C@@H](N)[C@H](O)C4)c23)c1`, the Potency result in assay [1] and in assay [2] was “inactive” in each case. Further, in assay [3], the viability (usually the share of living cells, or the viability signal relative to a control) is 90.8%. For the same compound, the Potency is 14.8 µM (active) in assay [4]; 0.296 µM (active) in assay [5]; 1.32 µM (active) in assay [6]; 4.17 µM (active) in assay [7]; 4.68 µM (active) in [8].

With `CNS(=O)(=O)c1ccc2c(c1)/C(=C/c1[nH]c3c(c1CCCN1CCN(C)CC1)CCCC3)C(=O)N2`, the Potency entry in [1] and in assay [2] was “inactive” in each case. The Potency is 18.6 µM (active) in [3]; 18.6 µM (active) in assay [4]; 1.18 µM (active) in assay [5]; 20.9 µM (active) in assay [6]; 14.8 µM (active) in [8]; 13.2 µM (active) in assay [9].

On to `COc1ccccc1-c1cccc(-c2c(O)c3cc(C#N)c(Cl)cc3[nH]c2=O)c1`, for which the Potency entry in assay [1], in [2], in assay [4], in [5], in [6] and in assay [7] was “inactive” each time. Further, in assay [8], the Potency result is “inactive”. Also, in assay [3], the viability was 99.8%.

For the compound `NC[C@@](O)(c1ccc(Cl)cc1)c1ccc(-c2cn[nH]c2)cc1`, the Potency result in [1] and in assay [2] was “inactive” in each case. The Potency in assay [3] is 7.42 µM (active); in assay [4], 5.25 µM (active); in assay [5], 4.68 µM (active); in assay [6], 4.17 µM (active); in assay [7], 9.34 µM (active); in assay [8], 7.42 µM (active). Besides, the Potency in assay [9] is 6.61 µM (active).

As for `Cn1nnnc1Sc1ncnc2scc(-c3cccc(N)c3)c12`, the Potency result in [1] and in [2] was “inactive” in each case. Besides, in assay [10], the Potency is 22.5 µM (active).

Consider `Cc1cc(C(=O)Nc2cc(Nc3ccc4c(/C=C/c5ccccn5)n[nH]c4c3)ccc2F)n(C)n1`, for which the Potency entry in assay [1] and in assay [2] was “inactive” throughout. The Potency was 18.6 µM (active) in [3]; 18.6 µM (active) in assay [4]; 16.6 µM (active) in [5]; 7.42 µM (active) in [6]; 6.61 µM (active) in assay [7].
